Epigenetic reg = regulators of epigenetic silencing causing reporter derepression in mouse cells | AID 1865 | Potency, µM (highest dose often 53.9 µM), without a hit: top-dose GFP activation, most hits filed as activators | 280,000 compounds, 0.2% hits | murine LDR cells, GFP reporter derepression, 30 h; active = well fitted activation curve with a large enough effect; note: potency is the fitted concentration of half-maximal effect; % of control where 0% means no effect; nearly all actives have a fitted effect of over 60% in size
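Readout is the number of GFP-expressing murine LDR cells, counted by cytometry following washing. Cells were treated with compound for 30 h at 37 C; the stably integrated CMV-GFP locus is normally silent.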
D1 potentiator = enhances dopamine response at the human D1 receptor; P21728; HEK293 TREx D1 cells, calcium flux, dopamine EC20 potentiation; potentiation, % at 10 µM; 360,000 compounds, 0.036% hits; in the data active = potentiation above about 30%; note: 0% is about no effect
Target sequence (P21728 whole entry, looked up): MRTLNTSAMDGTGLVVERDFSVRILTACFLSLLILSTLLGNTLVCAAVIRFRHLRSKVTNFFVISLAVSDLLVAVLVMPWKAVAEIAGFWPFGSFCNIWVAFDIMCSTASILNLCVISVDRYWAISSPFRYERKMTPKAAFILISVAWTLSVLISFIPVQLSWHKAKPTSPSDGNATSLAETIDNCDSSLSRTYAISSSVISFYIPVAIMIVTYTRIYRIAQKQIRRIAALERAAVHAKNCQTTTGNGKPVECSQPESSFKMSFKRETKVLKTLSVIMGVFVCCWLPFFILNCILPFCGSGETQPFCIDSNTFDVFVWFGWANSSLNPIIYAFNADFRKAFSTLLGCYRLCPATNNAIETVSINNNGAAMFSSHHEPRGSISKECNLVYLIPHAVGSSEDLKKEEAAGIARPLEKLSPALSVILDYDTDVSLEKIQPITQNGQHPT
D1 agonist = human D1 receptor agonism | AID 504660 | 360,000 compounds, 1% hits | activation, % at 2 µM | HEK293 T-REx D1 cells, calcium flux, agonist mode | P21728; note: 0% is about no effect
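Inducible HEK293 T-REx D1 cells, force-coupled to calcium signalling, were plated at 4000 cells/well with tetracycline and held overnight at 30 C. After no-wash calcium dye loading, compound-evoked calcium rise over 180 s flagged agonists.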
D1 antagonist = human D1 dopamine receptor antagonism. 360,000 compounds, 3.2% hits. HEK293 TREx D1 cells, calcium flux, dopamine EC80; stronger effect = lower value. AID 504652. activity change, negative = inhibition, % at 10 µM; in the data active = activity change below about -30%; note: % is set by controls: 0 for no effect and ±100 for the full control effect
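HEK293 T-REx cells expressing inducible, force-coupled D1 receptor; no-wash Ca dye, 30–90 min RT. Cmpd → 180 s read at 1 Hz → EC80 DA → 180 s read.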
TRHR ag = TRH receptor (human) agonism | P34981 | TRHR cells, calcium flux fluo-8, FDSS agonist mode | activation, % at 2 µM | 360,000 compounds, 0.18% hits; note: 0% is about no effect
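Steps: seed TRHR cells overnight; add fluo-8 no-wash Ca dye, RT 30 min–1.5 h; record 10 s baseline; pin-transfer compounds; monitor fluorescence 1 cycle/s for the agonist window. Calcium increases flag candidate agonists.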
TRHR PAM = allosteric enhancers of human TRH receptor; P34981; TRHR cells, fluo-8 calcium fluorescence, EC20 TRH enhancement; enhancement, % at 2 µM; 360,000 compounds, 0.66% hits; AID 493056; in the data active = enhancement above about 30%; note: 0% is about no effect
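Enhancer read-out: after compound pinning and an initial kinetic agonist-mode read, an EC20 of TRH (10 nM final) was injected and fluo-8 calcium signal (Ex 480/Em 530) followed at 1 s/cycle for 100 cycles in TRHR-expressing cells.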
Numbers without * were called inactive; ? = inconclusive; · = no result given; [ ] = another dose, or the depositor's remark. Sampled rows, rich in hits. Any-hit rate of the full collection: about 4.6%. Cut-off read from the data, not from the text of the source, unless noted: active = activation above about 30%; inactive = the rest.

SMILES	Epigenetic reg	D1 potentiator	D1 agonist	D1 antagonist	TRHR ag	TRHR PAM
CN(C)c1ccc(NC(=O)CCSc2nc(-c3ccco3)cc(C(F)(F)F)n2)cc1	1%	-6	1	-33*	0	10
COc1cccc(-c2nc3c(c(=O)[nH]c(=O)n3Cc3ccccc3)n2CCO)c1OC(F)F	·	-3	5	-43*	-1	7
Cc1ccc(CNC(=O)CCCCCn2c(=O)c3sccc3n(CC(=O)C(C)(C)C)c2=O)cc1	-1%	-1	12	-8	-1	-5
COc1cccc(CNC(=O)Cn2c(=O)n3nc(-c4cccc(C)c4)nc3c3ccccc32)c1	?	1	-4	·	0	3
CCCCn1c(NC(=O)c2ccccc2)c(C#N)c2nc3ccccc3nc21	1%	-1	35*	-4	11	-11
COc1ccc(/C=N/NC(=O)CCn2cnc3ccccc32)cc1	0%	-4	4	-51*	-1	-3
CCCN(CCC)S(=O)(=O)c1ccc(N2CCCCS2(=O)=O)cc1	-3%	0	3	0	1	6
Cc1ccc(C)c(NC(=O)c2cc(-c3ccccc3O)n[nH]2)c1	·	-7	2	-22	1	-1
CSc1ccccc1C(=O)C1CCCN(C(=O)CCN2CCCO2)C1 (centres undefined)	1%	11	0	-5	0	18
CCc1ccc(NC(=O)CSc2nc3c(sc4ccccc43)c(=O)n2CCCOC(C)C)cc1	14%	-3	4	-35*	0	5
CC(=O)Nc1ccc(S(=O)(=O)N(C)CC(=O)N(C)Cc2sccc2C)cc1	·	-9	1	-32*	0	1
O=C(NC1CCCc2c1cnn2-c1ccccc1F)c1ccccn1 (centres undefined)	·	-3	11	-38*	-1	5
Cc1c(CCO)c(=O)[nH]n1C(=O)c1ccc(F)cc1	-1%	-9	1	-31*	0	2
CCCCc1c(C)nc2c(-c3ccc(OC)cc3)c(C)[nH]n2c1=O	0%	-3	42*	2	0	0
C=CCn1c(N)cc(=O)nc1SC(C)C(=O)Nc1ccc(C(=O)OCC)cc1 (centres undefined)	·	-3	4	-35*	0	-4
COc1ccc(C(=O)Nc2ccc(S(=O)(=O)NC(C)=O)cc2)cc1[N+](=O)[O-]	2%	-2	2	6	1	5
Cc1cccc(NC(=O)NC2CCCCCCC2)c1	·	-6	12	-34*	1	3
CCNc1nc(SCC(N)=O)nc2sc3c(c12)CCN(C)C3	·	-4	33*	-5	-1	-2
Cc1nn(C)c2nc(NNC(=O)Nc3cc(Cl)nc(Cl)c3)cc(C(C)C)c12	0%	·	·	·	·	·
COc1ccccc1Nc1c2c(nc3ccc(NC(=O)c4cccc(F)c4)cc13)CCCC2	-1%	5	2	15	-2	-3
O=C(Cn1cnc2ccccc2c1=O)c1ccc(Cl)cc1	-7%	-3	2	-42*	-1	-7
CC(C)Oc1cccc(NC(=O)C2CCN(S(=O)(=O)Cc3ccccc3)CC2)c1	-2%	-1	-1	-7	-1	4
CCN(CC)c1ccc2c(c1)OC(N)=C(C#N)C2c1cccnc1 (centres undefined)	4%	-4	86*	10	23	-3
CC(C)Oc1ccc(CNC(=O)c2ccc3c(c2)nc2n3CCCCC2)cc1	7%	-4	1	3	-1	2
Cc1ccc(NC(=O)CSc2nc3c([nH]c4ccccc43)c(=O)n2C)cc1	-3%	0	-1	-33*	0	-1
SMILES	Epigenetic reg	D1 potentiator	D1 agonist	D1 antagonist	TRHR ag	TRHR PAM
COc1ccc(OC)c(NC(=O)Cn2cc(C(=O)c3ccco3)c3ccccc32)c1	0%	2	0	11	0	-3
COc1ccccc1CNC(=O)Cn1c(=O)oc2cc(S(=O)(=O)N3CCC(C)CC3)ccc21	13%	-2	-1	-20	-2	-2
O=c1c2sc3ccccc3c2n(Cc2ccccc2)c(=O)n1CCc1ccccc1	0%	-1	0	-52*	1	-3
COc1ccc(N2CCN(CC(=O)Nc3nc(C)cs3)CC2)cc1	·	-1	2	-41*	2	6
Cc1cc(OCC(=O)Nc2nnc(C3CC3)s2)ccc1C(C)C	·	-1	3	0	2	36*
CC1=NN(c2cccc(F)c2)C(=O)/C1=C/c1ccc(N(C)C)cc1	·	-14	-1	-85*	0	-27
Cc1ccc(-n2cccc2/C=C2/C(=N)N3C(=NC2=O)SN=C3S(C)(=O)=O)cc1Cl	1%	-10	1	15	2	-9
CC(NC(=O)[C@H](Cc1c[nH]c2ccccc12)NC(=O)[C@@H]1Cc2ccccc2CN1)c1ccccc1 (some centres undefined)	·	5	8	-5	0	30*
O=c1cc(-c2cccc(F)c2)[nH]c2cc(F)ccc12	-3%[96.6 µM]	·	·	·	·	·
COc1ccccc1C(CNC(=O)c1ccc(C)c(S(=O)(=O)N2CCCCC2)c1)N1CCCC1 (centres undefined)	·	-10	2	-45*	0	5
O=Nc1ccc2oc(=O)ccc2c1	12%	·	·	·	·	·
Cc1ccc(C)n1CCN1CCN(CC(=O)Nc2cc(C(F)(F)F)ccc2Cl)CC1	1%	-4	0	0	0	55*
O=C(CS(=O)(=O)Cc1ccccc1)N1CCN(Cc2ccc3c(c2)OCO3)CC1	0%	-1	5	-37*	0	1
COC(CC(=O)NNC(=S)Nc1ccc(Cl)cc1)OC	0%	4	3	-30*	0	2
CCOc1ccc(CNC(=S)NCc2ccc(OCC)cc2)cc1	1%	0	13	-22	0	6
Cc1ccc(OCC(=O)NC(C)c2ccc(Cl)c(Cl)c2)c([N+](=O)[O-])n1 (centres undefined)	·	-8	10	-36*	0	-5
COC(=O)N[C@@H](c1ccc(Br)cc1)C(C(=O)OC)C(=O)OC	0%	·	·	·	·	·
CC(=O)c1ccc(NC(=O)c2cn3c4c(ccc(Cl)c4c2=O)OC(C)C3)cc1 (centres undefined)	2%	1	1	17	1	7
O=C(OCc1c(F)cccc1Cl)c1cc([N+](=O)[O-])ccc1N1CCOCC1	·	8	12	0	0	-1
CCOC(=O)c1c(NS(=O)(=O)c2cccc(OC)c2)sc2c1CCC2	1%	0	64*	-8	-1	5
COc1ccc(Nc2oc(/C=C/c3cc(OC)c(OC)c(OC)c3)nc2C#N)cc1	0%	-1	0	-4	-1	1
